Measured values from the supplement of paper PMC7156485.
“And” between values parts separate entries of the source, which are not always exact repeats. Equal entries are not always repeated. ± gives the standard deviation of the averaged measurements.

Columns and labels:
Conditions in all cases: concentration: 10 µM; 24 h
HCC1569 [1] = assay: cell number relative to DMSO (% of DMSO); higher = more cells (less growth inhibition / toxicity)
How it was run: (§1)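 Cell number or H1.0 nuclear intensity appears as percent of the plate control, based on the median of replicates. Measurements came from HCC1569 and TDF cells exposed in triplicate to compounds at 10 µM for 24 h at 37 °C, then imaged in six fields per well at ×10. Positional effects were smoothed out of HCC1569 values.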

TDF [2] = assay: as above
How it was run: as §1

TDF [3] = assay: H1.0 immunofluorescence intensity relative to DMSO (% of DMSO); higher = stronger H1.0 induction, active = 120 or more
How it was run: as §1

HCC1569 [4] = assay: H1.0 immunofluorescence intensity relative to DMSO (% of DMSO); higher = stronger H1.0 induction, active = 140 or more
How it was run: as §1
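Wherever H1.0 immunofluorescence intensity relative to DMSO is given: TDF is a line of transformed human dermal fibroblasts of mesenchymal origin.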
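Wherever cell number relative to DMSO is given: TDF denotes transformed human dermal fibroblasts of mesenchymal origin.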

Row | SMILES | cell number (HCC1569 [1]) | cell number (TDF [2]) | H1.0 immunofluorescence intensity (TDF [3]) | H1.0 immunofluorescence intensity (HCC1569 [4])
1 | CCN1CCCC1CNC(=O)c1cc(S(N)(=O)=O)ccc1OC [(S)-(-)-Sulpiride] | 99.3 | 98.1 | 99.8 (inactive) | 101 (inactive)
2 | CN(C)CCC(c1ccc(Br)cc1)c1ccccn1.O=C(O)C=CC(=O)O (single isomer, unassigned; (+)) [(+)-Brompheniramine maleate] | 96.5 | 79.5 | 113 (inactive) | 102 (inactive)
3 | CCC=CCC=CCC=CCCCCCCCCCC(=O)O [Eicosatrienoic acid] | 101 ± 2.8 | 96.7 ± 14 | 100 (inactive) | 99.5 (inactive)
4 | Nc1ncnc2c1ncn2C1OC(CO)C(O)C1O (configuration not stated) [Adenosine] | 107 | 109 | 92.7 (inactive) | 93.6 (inactive)
5 | Cc1ccc(C(=O)Nc2ccc(S(=O)(=O)[O-])c3cc(S(=O)(=O)[O-])cc(S(=O)(=O)[O-])c23)cc1NC(=O)c1cccc(NC(=O)Nc2cccc(C(=O)Nc3cc(C(=O)Nc4ccc(S(=O)(=O)[O-])c5cc(S(=O)(=O)[O-])cc(S(=O)(=O)[O-])c45)ccc3C)c2)c1 [Suramin] | 94.4 | 86.9 | 96.7 (inactive) | 107 (inactive)
6 | O=C(C=Cc1ccc(O)c(O)c1)OC1CC(O)(C(=O)O)CC(O)C1O (configuration not stated) [Chlorogenic acid] | 100 | 98.2 | 103 (inactive) | 100 (inactive)
7 | CSC(=N)N.CSC(=N)N.O=S(=O)(O)O [S-Methylisothiourea hemisulfate] | 103 | 98.6 | 93.5 (inactive) | 96.7 (inactive)
8 | CNC(=O)c1cc(Oc2ccc(NC(=O)Nc3ccc(Cl)c(C(F)(F)F)c3)cc2)ccn1 [Sorafenib] | 45.9 | 21.5 | 108 (inactive) | 68.6 (inactive)
9 | Cl.OC(CN1CCN(c2cccc(Cl)c2)CC1)C(c1ccccc1)c1ccccc1 (configuration not stated) | 102 | 111 | 94.8 (inactive) | 88.3 (inactive)
10 | CCCCS(=N)(=O)CCC(N)C(=O)O [L-Buthionine-sulfoximine] | 102 | 96.6 | 97.4 (inactive) | 95.6 (inactive)
11 | Cl.Cl.OCCN1CCN(CCC=C2c3ccccc3Sc3ccc(C(F)(F)F)cc32)CC1 [cis-(Z)-Flupenthixol dihydrochloride] | 86.1 | 102 | 102 (inactive) | 125 (inactive)
12 | NCC1OC(OC2C(N)CC(N)C(OC3OC(CO)C(O)C(N)C3O)C2O)C(N)CC1O (configuration not stated) [Tobramycin (free base)] | 103 | 102 | 107 (inactive) | 106 (inactive)
13 | CCCCCCCCCCCCCCCC(=O)NCCc1ccc(O)c(O)c1 [Palmitoyl dopamine] | 92.7 | 101 | 101 (inactive) | 105 (inactive)
14 | NS(=O)(=O)c1ccc2c(c1)C1C=CCC1C(c1ccc(Br)cc1)N2 (configuration not stated) | 102 | 91.3 | 95.3 (inactive) | 114 (inactive)
15 | Cl.Cl.NCCc1cnc[nH]1 [Histamine dihydrochloride] | 99.6 | 105 | 92.1 (inactive) | 86.6 (inactive)
16 | CCCCCCCC/C=C\CCCCCCC(O)C(=O)O (configuration not stated) [(9Z)-2-hydroxy-9-octadecenoic acid] | 100 | 88.9 | 102 (inactive) | 91.2 (inactive)
17 | CC(C)C(N)C(=O)OCCOCn1cnc2c(=O)nc(N)[nH]c21 (configuration not stated) [Valaciclovir] | 99.8 | 104 | 102 (inactive) | 109 (inactive)
18 | Br.CN1C2CCC1CC(OC(=O)C(O)c1ccccc1)C2 (configuration not stated) | 102 | 97.5 | 97.2 (inactive) | 94.6 (inactive)
19 | COc1cc(C(=O)NS(=O)(=O)c2ccccc2C)ccc1Cc1cn(C)c2ccc(NC(=O)OC3CCCC3)cc12 [Zafirlukast] | 101 | 110 | 90.1 (inactive) | 105 (inactive)
20 | NC(=O)C1=CN(C2OC(COP(=O)([O-])OP(=O)([O-])OCC3OC(n4cnc5c(N)ncnc54)C(OP(=O)([O-])[O-])C3O)C(O)C2O)C=CC1.[Na+].[Na+].[Na+].[Na+] (configuration not stated) [NADPH tetrasodium] | 103 | 102 | 96.9 (inactive) | 99.1 (inactive)
21 | COc1cc(C)c(C=CC(C)=CC=CC(C)=CC(=O)O)c(C)c1C [Acitretin] | 98.5 | 108 | 90.1 (inactive) | 126 (inactive)
22 | CC(CN1c2ccccc2Sc2ccccc21)N(C)C.Cl (configuration not stated) | 105 | 105 | 110 (inactive) | 112 (inactive)
23 | CCN(CC)CCCC(C)Nc1c2ccc(Cl)cc2nc2ccc(OC)cc12 (configuration not stated) [Quinacrine] | 89.3 | 39.5 | 118 (inactive) | 180 (active)
24 | O=C(Nc1cc(C(=O)Nc2ccc(S(=O)(=O)[O-])cc2S(=O)(=O)[O-])cc(C(=O)Nc2ccc(S(=O)(=O)[O-])cc2S(=O)(=O)[O-])c1)Nc1cc(C(=O)Nc2ccc(S(=O)(=O)[O-])cc2S(=O)(=O)[O-])cc(C(=O)Nc2ccc(S(=O)(=O)[O-])cc2S(=O)(=O)[O-])c1.[Na+].[Na+].[Na+].[Na+].[Na+] [NF449 octasodium salt] | 97.4 | 92.8 | 89.6 (inactive) | 108 (inactive)

Row | SMILES | cell number (HCC1569 [1]) | cell number (TDF [2]) | H1.0 immunofluorescence intensity (TDF [3]) | H1.0 immunofluorescence intensity (HCC1569 [4])
25 | CN1c2cc3c(cc2N=C(c2ccc(C(=O)O)cc2)c2ccccc21)C(C)(C)CCC3(C)C | 77 | 88.5 | 93.8 (inactive) | 112 (inactive)
26 | O=S(=O)(NCCNCC=Cc1ccc(Br)cc1)c1cccc2cnccc12 | 92.1 and 91.5 | 98.1 and 96.7 | 93.6 (inactive) and 99.1 (inactive) | 84.2 (inactive) and 136 (inactive)
27 | CCCCCOC(=O)Nc1nc(=O)n(C2OC(C)C(O)C2O)cc1F (configuration not stated) [Capecitabine] | 102 | 98.9 | 101 (inactive) | 95.7 (inactive)
28 | CCCCC=CCCCCCCCCC(=O)O [10(Z)-Pentadecenoic acid] | 101 | 102 | 103 (inactive) | 104 (inactive)
29 | O=C([O-])CCC(NC(=O)c1ccccc1C(=O)[O-])C(=O)[O-].[Na+].[Na+].[Na+] [Phthalamoyl-L-glutamic acid trisodium] | 61.8 | 103 | 89.2 (inactive) | 170 (active)
30 | O=c1ccc2cc(O)c(O)cc2o1 [Esculetin] | 101 | 94.7 | 99.6 (inactive) | 101 (inactive)
31 | COc1ccc(Cl)cc1NC(=O)Nc1cc(C)nc2ccccc12 [IGF-1R Inhibitor II] | 103 | 97.7 | 98.8 (inactive) | 106 (inactive)
32 | COC(=O)c1ccc(O)c2[nH]c3c(C=O)c(O)cc(=O)c-3nc12 [Lomofungin] | 105 | 117 | 94.3 (inactive) | 101 (inactive)
33 | CC(C=CC=C(C)C=CC1=C(C)CCCC1(C)C)=CC=CC=C(C)C=CC=C(C)C=CC1=C(C)CCCC1(C)C | 101 | 106 | 101 (inactive) | 103 (inactive)
34 | N=C1Sc2ccccc2C2=NCCCN12 | 100 | 99.9 | 91.9 (inactive) | 112 (inactive)
35 | O=C1NCN(c2ccccc2)C12CCN(CCCC(c1ccc(F)cc1)c1ccc(F)cc1)CC2 [Fluspirilene] | 82.7 ± 16 | 87.1 ± 7.5 | 106 (inactive) | 126 (inactive)
36 | COc1ccccc1N1CCN(CCCCNC(=O)c2ccc3ccccc3c2)CC1 | 99.1 | 111 | 106 (inactive) | 97.4 (inactive)
37 | Br.COc1ccccc1N1CCN(CCCCN2C(=O)c3ccccc3C2=O)CC1 [NAN-190 hydrobromide] | 104 | 102 | 90.9 (inactive) | 100 (inactive)
38 | O=c1c(O)c(-c2ccccc2)oc2cc(O)cc(O)c12 [Galangine] | 98.1 | 91.3 | 101 (inactive) | 100 (inactive)
39 | COc1ccccc1O [Guaiacol] | 103 | 107 | 92.7 (inactive) | 107 (inactive)
40 | NCCCCCCCCCCN [1,10-Diaminodecane] | 101 | 98.7 | 89.4 (inactive) | 88.5 (inactive)
41 | Nc1nc(OCc2cc(Br)cs2)c2[nH]cnc2n1 [6-[(4-bromo-2-thienyl)methoxy]-1H-purin-2-amine] | 101 | 107 | 97.7 (inactive) | 113 (inactive)
42 | C[C@@H](Nc1ncnc2[nH]c(-c3ccc(O)cc3)cc12)c1ccccc1 | 66 | 64.8 | 108 (inactive) | 139 (inactive)
43 | Nc1ncn(C2OC(CO)C(O)C2O)c(=O)n1 (configuration not stated) [5-azacytidine] | 65.7 | 78 | 101 (inactive) | 150 (active)
44 | CCOC([O-])=Nc1c[n+](N2CCOCC2)no1 [Molsidomine] | 106 ± 1.7 | 96.4 ± 7.5 | 101 (inactive) | 94 (inactive)
45 | NCC(O)c1ccc(O)c(O)c1.O=C(O)C(O)C(O)C(=O)O (stereo not drawn) [L(-)-Norepinephrine bitartrate] | 109 | 106 | 95.8 (inactive) | 94.6 (inactive)
46 | CC(C)C(=O)Nc1ncc(-c2cc(C(F)F)nn2-c2c(Cl)cccc2Cl)s1 | 75.5 | 69.8 | 111 (inactive) | 111 (inactive)
47 | CC1=CC(=O)C(C(C)C)=CC1=O [Thymoquinone] | 104 ± 1.4 | 102 ± 3.6 | 93.5 (inactive) | 93.3 (inactive)
48 | CNC1CC2OC(C)(C1OC)n1c3ccccc3c3c4c(c5c6ccccc6n2c5c31)C(=O)NC4O (configuration not stated) | 20.4 | 8.22 | 139 (active) | 121 (inactive)
